# Shown are actives, neighbours in structure and some others; about 27% of the full set was active somewhere.
# CYP2C9 inh – human CYP2C9 inhibition. P11712. CYP2C9 Supersomes, luciferin-H conversion, luminescence. inhibition, % at 5 µM. 96,000 compounds, 20% hits. AID 777;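 active = blocking of liver enzyme CYP2C9 beyond about 50% at 5 µM, limit read from the data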
# Target sequence (P11712 whole entry, looked up): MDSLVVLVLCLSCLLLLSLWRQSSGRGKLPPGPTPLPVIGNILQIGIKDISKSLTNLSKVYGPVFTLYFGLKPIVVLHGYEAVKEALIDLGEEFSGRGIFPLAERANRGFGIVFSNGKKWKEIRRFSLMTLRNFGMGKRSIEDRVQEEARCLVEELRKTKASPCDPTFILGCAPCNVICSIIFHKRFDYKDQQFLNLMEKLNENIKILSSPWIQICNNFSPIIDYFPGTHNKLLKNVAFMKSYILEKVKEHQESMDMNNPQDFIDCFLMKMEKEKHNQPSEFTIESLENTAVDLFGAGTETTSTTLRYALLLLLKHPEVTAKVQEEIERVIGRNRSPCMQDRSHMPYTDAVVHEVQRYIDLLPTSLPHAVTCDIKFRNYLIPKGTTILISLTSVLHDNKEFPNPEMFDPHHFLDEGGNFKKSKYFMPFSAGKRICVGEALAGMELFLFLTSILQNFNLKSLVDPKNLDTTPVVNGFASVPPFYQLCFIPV
# Pyk2 oligo antag – Pyk2 (human) oligomerization antagonism; AID 1347419; z-score (the deposit names both 25 µM and 10 µM); 99,000 compounds, 0.83% hits; Q293 cells, Pyk2 FERM NanoBiT luminescence; stronger effect = lower value; Q14289;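 active = Z-score of -3 or lower, scaled per plate to the spread of control and sample wells; inactive = z-score above -3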;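 also: negative z-score means lost luminescence so less FERM oligomerization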
# CYP2C19 inhib – inhibitors of human CYP2C19. P33261. CYP2C19 Supersomes, luciferin-H EGE luminescence, 30 min. inhibition, % at 5 µM. 96,000 compounds, 21% hits. AID 778;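 active = CYP2C19 inhibition above a set limit at 5 µM in the primary screen, cut at about 50% in these data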
# CYP2C9 act – increases human cytochrome P450 2C9 activity; P11712; recombinant CYP2C9, luciferin-H conversion, luminescence; stronger effect = higher value; factor 1 = untreated enzyme, 0 = blocked; activation factor at 5 µM; 96,000 compounds, 1.4% hits; AID 1024;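 active = activation factor of 2 or more for CYP2C9 at a 5 µM dose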
# Cav3 T inh – inhibitors of human Cav3.2 T-type calcium channel | B-score at 10 µM | Cav3.2-expressing cells, Fluo-4 calcium fluorescence FDSS; stronger effect = lower value | AID 449739 | O95180 | 100,000 compounds, 4% hits;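 active = single-dose well whose peak fluorescence ratio is a statistical outlier from its plate by either plate-standardised score or position-corrected B-score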
# CYP2C19 act – activators of human cytochrome P450 2C19 | 96,000 tested, under 10 active | AID 1025 | activation factor at 5 µM | recombinant CYP2C19, luciferin-H EGE luminescence; stronger effect = higher value; 0 = fully inhibited enzyme, 1 = untreated enzyme;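 active = activation factor of at least 2 at 5 µM in the primary screen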
# Numbers stand for hits; 0 = inactive; - = not tested or not shown.
SMILES,CYP2C9 inh,Pyk2 oligo antag,CYP2C19 inhib,CYP2C9 act,Cav3 T inh,CYP2C19 act
O=C(O)C1CC=CCC1C(=O)Nc1cccc(Cl)c1 (stereo not drawn),0,0,0,0,0,0
COc1ccnc(Oc2ccc(F)cc2)c1C(=O)N/C=N/OCc1ccc(F)cc1,0,0,64,0,0,0
O=C(NCc1ccccc1Cl)C1CCN(S(=O)(=O)N2CCC3(CC2)OCCO3)CC1,0,0,0,0,-,0
COc1ccc(NC(=O)CCCNS(=O)(=O)c2cccs2)cc1,0,0,72.2,0,0,0
FC(F)(F)c1cccc(NC(=S)NCc2ccccc2)c1,0,0,63,0,0,0
CCO[C@@H]1OC(C(N)=O)=C[C@H](c2ccccc2)[C@H]1CCCO,-,-,-,-,0,-
COc1cccc(N2CCN(CC(=O)c3c[nH]c4ccc(OC)cc34)CC2C)c1 (stereo not drawn),50,0,0,0,0,0
Cc1cc([N+](=O)[O-])ccc1NCc1ccc2ccccc2c1,77.3,0,0,0,0,0
CCOc1ccc(N/C(=C(/C(Cl)=C(Cl)Cl)[N+](=O)[O-])n2cncn2)cc1,68,-,61,0,0,0
c1cc2c(cc1Nc1nc(-c3ccc4c(c3)OCO4)cs1)OCCO2,87,0,73,0,0,0
CC(C)c1ccccc1NC(=O)Cn1c(-c2ccccc2Cl)nc2ccccc21,-,0,-,-,-,-
CC12C(=O)N(Cc3ccco3)C(=O)C1C1c3ccccc3C2c2ccccc21 (stereo not drawn),0,0,57.4,0,0,0
CC(=O)Nc1ccc(C2Nc3ccccc3C(=O)N2C2CCCCC2)cc1 (stereo not drawn),84,0,0,0,0,0
Cc1ccc(S(=O)(=O)NCCCNS(C)(=O)=O)cc1,0,0,0,0,0,0
O=C1N=C(N2CCc3ccccc3C2)S/C1=C\c1cccc(O)c1,-,0,-,-,-,-
Fc1ccc(CN(Cc2ccccc2)C(c2cccs2)c2nnnn2C2CCCCC2)cc1 (stereo not drawn),0,0,0,0,0,0
CN1CCc2c(sc3c2c(=O)n(-c2ccccc2)c2n[nH]c(=S)n32)C1,0,0,0,0,0,0
Cc1nn(C(C)C(=O)O)c2ccccc12 (stereo not drawn),0,0,0,0,0,0
CCSC1=C(C#N)C(c2ccc(OC)c(OC)c2)CC(=O)N1 (stereo not drawn),0,0,62.6,0,-,0
COc1ccc(/C=N/OC/C(O)=C(\C#N)c2nc3ccccc3[nH]2)cc1,0,0,0,0,0,0
O=S(=O)(Nc1ccc2c(c1)OCCO2)c1ccc2oc3ccccc3c2c1,98,0,100,0,-5.9,0
Cc1ccc(-n2c(O)c(C=NC3CCS(=O)(=O)C3)c3ccccc3c2=O)cc1 (stereo not drawn),0,0,0,0,0,0
COc1ccc(C2=NOC3(CC(=O)N(c4ccc5ccccc5c4)C3=O)C2)c(OC)c1 (stereo not drawn),0,0,0,0,0,0
O=C(Nc1ccccc1-c1ccccc1)c1cccc([N+](=O)[O-])c1,0,0,91,0,0,0
CNC(=O)NC(=O)CSc1nc2ccccc2n1CCOC,0,0,0,0,0,0
SMILES,CYP2C9 inh,Pyk2 oligo antag,CYP2C19 inhib,CYP2C9 act,Cav3 T inh,CYP2C19 act
COc1ccccc1NC(=O)CSc1nnnn1-c1ccc2c(c1)OCO2,0,0,0,0,0,0
Cc1ccccc1CS(=O)(=O)Cc1ccc(C(=O)NCc2ccccn2)o1,0,0,0,0,0,0
O=C(COC(=O)CCc1c[nH]c2ccccc12)Nc1cc([N+](=O)[O-])ccc1Cl,-,0,-,-,-,-
Cc1cccc(NC(=O)CC2S/C(=N/c3nccs3)N(C)C2=O)c1 (stereo not drawn),80.5,0,53.7,0,0,0
Cc1ccccc1Nc1nc(N)nc(CSc2nc3ccccc3c(=O)n2CCCO)n1,99,0,90,0,0,0
COc1cc(NC(=O)C(C)Oc2ccccc2)cc(OC)c1 (stereo not drawn),79.2,0,85.5,0,0,0
CCC(Sc1nc2cc(OC)c(OC)cc2c(=O)n1Cc1ccco1)C(=O)NCCOC (stereo not drawn),0,0,0,0,0,0
O=C(CCn1c(=O)c2sccc2n(CC(=O)NCc2ccco2)c1=O)NCc1ccccc1,61,0,0,0,0,0
COc1ccc2nc(NC(=O)C3CCCN(S(=O)(=O)c4cccc5nsnc45)C3)sc2c1 (stereo not drawn),86,0,78,0,0,0
O=[N+]([O-])c1ccc(NC(=S)N/C(=N/CS(=O)(=O)c2ccccc2)c2ccccc2)cc1,58,0,0,0,0,0
COc1ccccc1OCCn1c(=O)sc2ccccc21,66.0,0,68.2,0,0,0
COc1cc2c(C(=O)N3CCN(Cc4ccc5c(c4)OCO5)CC3)cn(C)c(=O)c2cc1OC,0,0,0,0,-,0
Cc1oc(CC(C)C)c(CN)c1C(=O)O,0,0,0,0,0,0
